The list is a sample of the results.
aSyn UTR act – Activators via SNCA 5'UTR binding, MLPCN; AID 1814, 2009; alpha-synuclein 5'UTR reporter, activators screen; activity score, % (tested at 7.5 µM), hits read low; 300,000 compounds, 7.1% hits; in the data active means activity score below about -60%
Of the large screens only hits and unclear results are named; the others gave an inactive call.

C/C(=N/NC(=O)c1ccoc1C)c1cccc(NC(=O)C2CC2)c1	aSyn UTR act -115
c1ccc(-c2nc(-c3nccc4ccccc34)oc2-c2ccccc2)cc1	aSyn UTR act -81.8
COc1ccc(C)cc1N=Nc1ccc(O)c2ncccc12	none
Cn1cccc1/C=N/NC(=O)c1sc2ccccc2c1Cl	aSyn UTR act -80
Cc1cc(C(=O)CN2C(=O)NC(CC(C)C)C2=O)c(C)n1-c1ccccc1F (stereo not drawn)	aSyn UTR act -148
O=C(Nc1ccc(Br)cn1)c1ccc2ccccc2c1	aSyn UTR act -83.4
Fc1ccc(-c2nnc(-c3ccc(Cl)cc3)o2)cc1	aSyn UTR act -194
CCOC(=O)N/N=C/c1cccc(Cl)c1Cl	aSyn UTR act -97
CCN=C1NN=C(c2ccc(C)cc2)CS1	aSyn UTR act -128
N#C/C(=C\c1cccc([N+](=O)[O-])c1)c1ccccn1	aSyn UTR act -67
Cc1ccc(O)c(NC(=O)c2cc(-c3ccccc3)on2)c1	aSyn UTR act -254
Clc1ccccc1-c1nnc(-c2cccnc2)o1	aSyn UTR act -139.3
COc1ccc(/C(C)=N/Nc2nc3ccccc3nc2C)cc1	aSyn UTR act -66.6
Cc1noc(/C=C/c2ccccn2)c1[N+](=O)[O-]	aSyn UTR act -211.4
O=C(NC(=S)Nc1ccc2c(c1)OCCO2)c1cccc2ccccc12	aSyn UTR act -82
O=C(Nc1cccc2ccccc12)OCc1cncs1	aSyn UTR act -62
NC(=S)N/N=C/c1coc2c(ccc3ccccc32)c1=O	aSyn UTR act -74
O=C(Cc1ccc2c(c1)CCCC2)Nc1ccc2ccccc2c1	aSyn UTR act -161
CCCn1nnc(NC(=O)c2ccc3c(c2)OCO3)n1	aSyn UTR act -89.8
Cc1ccc(C(=O)O/N=C(\N)c2ccccc2)c(Cl)c1	none
CC(=O)Nc1cccc(NC(=O)c2ccc3[nH]c(C)c(C)c3c2)c1	aSyn UTR act -107
CCN1/C(=C/C=C/c2oc3ccc4ccccc4c3[n+]2CC)Oc2ccc3ccccc3c21	none
CC(=O)n1c2c(c3ccccc31)OC(N)=C(C#N)C2c1ccc(C(C)C)cc1 (stereo not drawn)	aSyn UTR act -118.3
CCc1ccc(NC(=O)c2cnc3n(c2=O)CCS3)cc1	aSyn UTR act -185
Cn1cnc2cc(NC(=O)c3ccc(Cl)cc3)ccc21	aSyn UTR act -139
C=CCNC(=O)c1c(Cl)cnn1-c1ccc(C)cc1	aSyn UTR act -95
Cc1n[nH]c(C)c1CCOc1ccc(C(C)C)cc1	aSyn UTR act -83.8
O=C(CCC(=O)Nc1ccccc1)N/N=C/c1ccc2c(c1)OCO2	aSyn UTR act -62.9
O=C1C2C3C=CC(CC3)C2C(=O)N1/N=C/c1c[nH]c2ccccc12 (stereo not drawn)	aSyn UTR act -91.7
Nc1cc(N)nc(SCC(=O)Nc2ccc(Br)cc2Cl)n1	aSyn UTR act -79.3
Cc1cc(C)c2c(N)c(C(=O)Nc3cccc(C)c3C)sc2n1	aSyn UTR act -268.2
CCCn1cc(NC(=O)c2cc(-c3ccccc3)on2)cn1	aSyn UTR act -134
O=C(Nc1cccc(-c2cn3ccccc3n2)c1)c1cc2ccccc2oc1=O	aSyn UTR act -100
O=C(CSCCO)Nc1ccc(C23CC4CC(CC(C4)C2)C3)cc1	aSyn UTR act -66
Cc1[nH]nc(Nc2ccc(C(C)C)cc2)c1[N+](=O)[O-]	aSyn UTR act -150.9
Cc1ccc(-c2cc3nn(-c4ccccc4)c(N)c3c(=O)o2)cc1	aSyn UTR act -96
COCc1nnc(NC(=O)c2sc3ccccc3c2Cl)s1	aSyn UTR act -102
O=C(Nc1nnc(-c2ccc(Cl)cc2)o1)C1CCCCC1	aSyn UTR act -80
COc1ccccc1NC(=O)C(=O)c1cn(CC(=O)N2CCOCC2)c2ccccc12	aSyn UTR act -119
Cc1ccnc(NS(=O)(=O)c2ccc(NC(=O)COc3ccccc3)cc2)n1	none
CCOC(=O)c1ccccc1NC(=O)Cn1c(-c2nonc2N)nc2ccccc21	none
CN(C)C(=O)c1cc(-c2ccccc2)no1	aSyn UTR act -79.9
S=C(Nc1ccc2c(c1)OCO2)Nc1ccccc1Cl	aSyn UTR act -85
COC(=O)c1cccc(NC(=O)Nc2ccc(Cl)cc2Cl)c1	aSyn UTR act -103
C/C(N)=C(/C#N)C(=O)CSc1nc2cc(Cl)ccc2s1	aSyn UTR act -116
CCc1cc2c(=O)n(C(C)C(=O)OC3CCCCC3)cnc2s1 (stereo not drawn)	aSyn UTR act -137.0
COc1ccc2[nH]c(C(=O)N/N=C/c3ccccc3OC)cc2c1	aSyn UTR act -119
COc1cccc(N=Nc2c(C)[nH]n(-c3ccccc3)c2=O)c1	aSyn UTR act -145.1
COc1ccc(NC(=O)Nc2ccc(OC)cc2)cc1	aSyn UTR act -99
c1ccc(-c2n[nH]c(-c3ccccn3)n2)cc1	aSyn UTR act -114
COc1cc(NC(=O)N2CCNC2=O)cc(C(=O)Nc2cccc(C(F)(F)F)c2)c1	none
Nc1c(C(=O)c2ccccc2)oc2ccc([N+](=O)[O-])cc12	aSyn UTR act -110.5
CCc1nc2oc3cc(OC)ccc3c(=O)c2c(=O)n1-c1ccccc1	aSyn UTR act -124.4
CCOC(=O)c1cc(C(=O)Nc2cccc(C)c2)nn1C	aSyn UTR act -121
COc1ccc(-c2nc3n(c2C)Cc2ccccc2-3)cc1	aSyn UTR act -129
CCOC(=O)c1sc(=NC(=O)c2ccccc2)n(C)c1C	aSyn UTR act -133.6
COc1ccnc(N=CNOCc2ccc(C)cc2)c1C#N	aSyn UTR act -100
N#Cc1ccc(-c2cccnc2)nc1SCC(=O)c1ccccc1	aSyn UTR act -115.6
COc1cccc2c1C(=O)c1ccc3ccccc3c1C2=O	aSyn UTR act -141.2
COc1ccccc1CN=C1Nc2ccccc2CS1	aSyn UTR act -148.9
Cc1nc(N)sc1C(=O)N/N=C/c1c[nH]c2ccccc12	aSyn UTR act -79
Cc1ccc(N2CCN(c3ccc(NCc4nc5ccccc5n4C)cc3)CC2)cc1	aSyn UTR act -89
O=C(CCCc1ccccc1)Nc1ccccn1	aSyn UTR act -111
COc1ccc(CCNC(=O)c2ccc(Cl)cc2Cl)cc1OC	aSyn UTR act -99.3
CCOc1ccccc1NC(=O)/C=C/c1ccccc1[N+](=O)[O-]	aSyn UTR act -87.6
C/C(=N\OC(=O)c1cccc(C)c1)c1sc(-c2ccccc2)nc1C	aSyn UTR act -147
COc1cccc(/C=C/C(=O)c2ccc3c(c2)OCCO3)c1OC	aSyn UTR act -306.9
COc1ccnc(Oc2ccc3ccccc3c2)c1C#N	aSyn UTR act -74
CC(C)(C)c1ccc(/C=C2\Oc3cc(O)ccc3C2=O)cc1	aSyn UTR act -69
CC(=O)Nc1sc(N/N=C\c2ccccc2Cl)nc1-c1cccs1	aSyn UTR act -141.3
O=C(Nc1ccc(-n2cc(Br)cn2)cc1)c1ccncc1	aSyn UTR act -68.3
Cc1cccc(-n2ncc3c(NCCCN4CCCC4=O)ncnc32)c1	aSyn UTR act -143
COc1cccc(Cn2c(-c3nonc3N)nc3ccccc32)c1	none
COc1ccc(/C=N/Nc2nc3ccccc3[nH]2)cc1OC	aSyn UTR act -228.1
O=C(Nc1ccc([N+](=O)[O-])cc1)c1ccc(Cn2cc([N+](=O)[O-])cn2)cc1	none
Cc1ccc(/C=N/N2CCN(Cc3ccccc3)CC2)s1	aSyn UTR act -83.2
S=C(N/N=C1\CCc2ccccc21)NC1CCCCC1	aSyn UTR act -105.9
COc1cc(/C=N/N2CCOCC2)ccc1OCc1ccccc1	aSyn UTR act -107.4
CC1CCN(C(=O)CSc2nc3ccccc3s2)CC1	aSyn UTR act -154
CCOC(=O)C(C)Oc1cccc2c(=O)n(CC(=O)NCc3ccccc3)ccc12 (stereo not drawn)	none
Cc1occc1C(=O)N/N=C/C=C/c1ccccc1	aSyn UTR act -138.1
CC(=O)[C@@]1(O)C(C)CC2C3C=C(C)C4=Cc5c(cnn5-c5ccccc5)C[C@]4(C)C3C(O)C[C@@]21C (stereo partly drawn)	none

Source: PubChem BioAssay (Broad Institute)
